SMN2 splice enh = enhancers of SMN2 splice variant expression; HEK293 SMN2-luciferase splicing reporter, luminescence, 30-36 h; Potency, µM (titrated, usually from 46.1 µM), for inactives: at the highest dose activity change, positive = activation, usual class: activators; actives 2.8% (n = 210,000); also: % of control where 0% means no effect; nearly all actives have a fitted effect of over 55% in size
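HEK293 cells carry an SMN2 minigene-luciferase reporter in which exon 7 inclusion puts luciferase in frame. Cells were seeded at 2000 cells/well, attached for 10-12 hours, then exposed to compounds for 30-36 hours at 37C before ONE-Glo luminescence.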
Rab9 prom act = activates the Rab9 promoter. AID 485297. Huh7 Rab9 promoter-luciferase reporter, luminescence, 24 h. actives 2.8% (n = 320,000). Potency, µM (titrated, usually from 9.22 µM), for the others: top-dose activation, negative = inhibition, usual class: activators; also: % of control where 0% means no effect; nearly all actives have a fitted effect of over 60% in size
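Luciferase signal after 10 min detection reagent at ambient indicates Rab9 promoter upregulation; stably transfected Huh7 cells were treated 24 h with compound in DMSO at 37 °C, 5% CO2.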
ELG1 genotox = genotoxicity induction in ELG1-luciferase HEK293T cells; HEK293T ELG1-luciferase reporter, luminescence, 16 h; Potency, µM (top dose mostly 46 µM), without a hit: at the top dose activity change, positive = activation, most hits filed as activators; actives 1.3% (n = 330,000); AID 504466; also: % of control where 0% means no effect; nearly all actives have a fitted effect of over 60% in size
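Reporter readout depends on ELG1 protein level, which increases with genetic stress. After 16 hr compound exposure at 37 °C, luciferase activity was quantified using ONE-Glo.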
ELG1 DNA repair = inhibitors of ELG1-dependent DNA repair in HEK293T cells; Potency, µM (top dose mostly 46.1 µM), for inactives: at the highest dose activity change, negative = inhibition, most hits filed as inhibitors; HEK293T ELG1-luciferase reporter, luminescence, 16 h; DNA damage induced by 5-fluorouridine; actives 2.3% (n = 330,000); also: % is scaled to controls: 0 for no effect and ±100 for the full control effect; nearly all actives have a fitted effect of over 55% in size
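Step one: seed 2,000 cells per well. Step two: pin-transfer compound or DMSO alongside 5-fluorouridine. Step three: incubate 16 hr, 37 °C, 5% CO2. Step four: add ONE-Glo, wait 30 min, read luminescence.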
FLuc counter = inhibits or activates purified firefly luciferase, miR-21 counter-screen; purified FLuc, Km substrates, luminescence inhibition; Potency, µM (highest dose often 57.5 µM), inactives show top-dose activity change, negative = inhibition, most hits filed as inhibitors; actives 6.9% (n = 360,000); AID 588342;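 also: plate controls were vehicle for no effect and reference inhibitor for full effect; nearly all actives have a fitted effect of over 55% in size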
Target sequence (P08659 whole entry, looked up): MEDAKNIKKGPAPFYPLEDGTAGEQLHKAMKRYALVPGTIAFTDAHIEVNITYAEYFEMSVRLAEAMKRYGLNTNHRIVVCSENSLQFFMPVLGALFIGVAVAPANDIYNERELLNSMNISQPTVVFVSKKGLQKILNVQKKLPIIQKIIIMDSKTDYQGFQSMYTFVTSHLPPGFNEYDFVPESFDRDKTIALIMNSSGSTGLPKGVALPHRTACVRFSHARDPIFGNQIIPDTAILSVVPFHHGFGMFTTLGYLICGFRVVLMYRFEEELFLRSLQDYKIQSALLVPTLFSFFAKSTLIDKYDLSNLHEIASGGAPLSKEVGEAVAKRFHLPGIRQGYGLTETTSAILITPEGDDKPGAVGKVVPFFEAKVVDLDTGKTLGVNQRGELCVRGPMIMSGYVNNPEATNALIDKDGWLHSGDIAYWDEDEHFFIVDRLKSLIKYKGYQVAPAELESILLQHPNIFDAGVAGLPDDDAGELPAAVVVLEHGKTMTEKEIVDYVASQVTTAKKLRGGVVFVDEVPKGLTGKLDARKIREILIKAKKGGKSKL
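Purified P. pyralis luciferase (10nM final) with 10uM D-luciferin and 10uM ATP (Km levels) in 50mM Tris acetate pH 7.5, 10mM Mg acetate, 0.01% Tween-20, 0.05% BSA; qHTS 6-point titration, ~60 µM downward; luminescence read.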
NPC1 promoter act = NPC1 promoter activation; AID 485313; Potency, µM (highest dose often 9.22 µM), for the others: top-dose activation, hits mostly activators; Huh7 NPC1 promoter luciferase reporter, 24 h; actives 2.4% (n = 320,000); also: % of control where 0% means no effect; nearly all actives have a fitted effect of over 60% in size
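Compounds in DMSO were transferred onto Huh7 NPC1-luciferase reporter cells pre-incubated 2 h; after 24 h at 37 °C, Amplite reagent was dispensed and luminescence recorded 10 min later.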
* hit, by the source's call; ? = inconclusive; . = no result shown; [ ] = another dose, or the depositor's remark. Rows were chosen to be rich in hits. Some 9.2% of all compounds tested hit in one or more screens of this group. Calls follow the shape of the dose curve; as a rule, active = well fitted curve in the direction sought with a large enough effect; inconclusive = small, poorly fitted or top-dose-only effect, or another doubt; inactive = no such curve, though single readings can be large; an effect the other way counts as inactive or inconclusive. Potency is read from the fitted curve at half-maximal effect.

SMILES	SMN2 splice enh	Rab9 prom act	ELG1 genotox	ELG1 DNA repair	FLuc counter	NPC1 promoter act
Cc1ccc(Nc2nc(-c3sc(NC(=O)c4ccc([N+](=O)[O-])cc4)nc3C)cs2)cc1	-9%	0%	3%	?	?	-2%
O=C(NCCN1CCOCC1)c1ccccc1OCc1ccccc1	.	.	0%	10%	.	.
Cc1ccc(NC(=O)COc2ccc3c(c2)CCC3)nc1	.	?	9.2µM*	?	9.5µM*	?
CCCCc1nn2c(=O)cc(COC(=O)c3ccc(NC(=O)C(CC)CC)cc3)nc2s1	.	.	.	.	-1%	.
COc1ccc(CCNC(=O)Cn2nnc(-c3ccc(N(C)C)cc3)n2)cc1OC	-57%	0%	0%	-2%	17µM*	0%
O=C(CSc1ccc(Cl)cc1)Nc1cccc(-c2nc3ncccc3o2)c1	-19%	9%	-8%	?	-16%	0%
CCOc1ccc(-c2nnc(NC(=O)Cc3ccc(OC)cc3)o2)cc1	.	8%	5%	4%	?	10%
COc1ccc(/C=N/NC(=S)Nc2cccc(C(=O)O)c2)cc1	13µM*	1.8µM*	-6%	?	1.7µM*	2µM*
Cn1cncc1C#Cc1ccc2cc(CCO)oc(=O)c2c1	.	-1%	7%	26%	-19%	13%
COCCn1c(=O)[nH]c2cc(C(=O)NCc3ccccc3Cl)ccc2c1=O	4µM*	.	.	.	-1%	.
Clc1ccc(SCc2cn3ccsc3n2)cc1	25%	4µM*	?	?	11µM*	2.8µM*
O=C(NCCn1cc(SCC(=O)N2CCOCC2)c2ccccc21)c1ccccc1	-2%	17%	-3%	7%	-12%	14%
Cc1cc(C)c2nc(N3CCC(C(=O)NCc4cccnc4)CC3)sc2c1	-26%	11%	0%	-9%	?	1%
Cc1ccc(NS(=O)(=O)c2ccccc2F)cc1S(=O)(=O)N1CCCCCC1	.	3%	0%	3%	2%	-1%
O=C(NC1=NCCS1)c1cc(-c2ccc(F)cc2)nc2ccccc12	11%	1%	1%	?	5.4µM*	11%
CCCCCN(C(=O)CSc1n[nH]c(-c2ccc(C)cc2)n1)c1c(N)n(CCCC)c(=O)[nH]c1=O	.	23%	9%	?	2.7µM*	0%
Cc1cc(C)nc(S/C=C/C(=O)c2ccc(F)cc2)n1	.	-19%	16%	?	1.9µM*	-6%
CC(C)(C)C(=O)CSc1nc2ccsc2c(=O)n1Cc1ccccc1Cl	.	.	.	.	-5%	.
COc1ccc(OC)c(Nc2ncnc3c2cnn3-c2ccccc2)c1	10%	-1%	?	?	?	10%
COc1ccc(NC(=O)COC(=O)COc2cccc3c2OC(C)(C)C3)cc1	.	-3%	-3%	4%	4%	1%
Cc1ccc(CCNC(=O)c2c[nH]c3ccc(S(=O)(=O)Nc4ccc(C)cc4C)cc3c2=O)cc1	.	-3%	.	.	7%	-4%
Cc1ccccc1Cn1ccn(-c2ccc(F)c(F)c2)c(=O)c1=O	.	.	.	.	-1%	.
O=C(NNc1ccccc1)C(=O)NNS(=O)(=O)c1ccc(CCCl)cc1	.	0%	9%	6.5µM*	0%	2%
Cc1nc2cc(NC(=O)Nc3cccc([N+](=O)[O-])c3)ccc2n1C	.	0.71µM*	?	?	1.9µM*	0.35µM*
COC1CCN(Cc2cn(Cc3ccccc3)nc2-c2cc3ccccc3o2)CC1	.	2%	-5%	21µM*	-2%	0%
SMILES	SMN2 splice enh	Rab9 prom act	ELG1 genotox	ELG1 DNA repair	FLuc counter	NPC1 promoter act
Cc1sc2ncnc(N/N=C/c3ccc(O)cc3)c2c1C	0%	-6%	8%	?	19µM*	-7%
O=C(CSc1nnnn1C1CCCC1)Nc1cccc(NC(=O)c2ccco2)c1	-1%	-1%	1%	-15%	?	-1%
Cc1cccc(CNc2cc(-c3ccccc3CN(C)C)ncn2)c1	-7%	.	.	.	.	.
CN(/N=C/c1cc(Br)cc(Br)c1O)c1cccc(C(F)(F)F)n1	.	-1%	-6%	7.3µM*	-3%	13%
CC(=O)c1ccc(NC(=O)NCCc2c[nH]c3ccccc23)cc1	-4%	.	.	.	2%	.
O=C(Nc1cccc(C(=O)N2CCN(c3ccccc3)CC2)c1)c1nsc2ccccc12	.	.	.	.	2.7µM*	.
O=C1/C(=C\c2ccc(Br)o2)Cc2ccccc21	-25%	2%	?	?	15µM*	0%
O=C(Nc1ccc2c(c1)nc1n2CCSC1)c1ccccc1	11µM*	3.5µM*	?	?	11µM*	?
CCc1ccc(N2C(=O)C3C4C=CC(CC4)C3C2=O)cc1 (stereo not given)	.	19%	9%	?	4.3µM*	3%
CC(C)(C)c1ccc(/C=C(\C#N)C(=O)Nc2ccccn2)cc1	.	-2%	-5%	-5%	8.5µM*	2%
O=C1CC(=Nc2ccccc2)NN1c1ccccc1	-2%	1%	-6%	-1%	17µM*	-1%
CNC(=S)N/N=C/c1ccccc1Cl	26%	0%	4%	?	2%	-1%
Cc1ccccc1C(=O)N1CCN(c2ccc(NC(=O)c3ccc4c(c3)OCO4)cc2)CC1	.	-11%	-20%	5.8µM*	2%	-6%
CCc1nonc1NC(=O)c1oc2ccc(F)cc2c1C	0%	?	10%	?	-1%	24%
CCOC(=O)Cc1csc(NC(=O)c2ccc(Br)s2)n1	-6%	12%	-9%	8%	24µM*	1%
CC(=O)C[C@@H](O)CC(=O)[C@@H]1OC(=O)CCCCCCCc2ccccc21	.	.	1%	?	.	.
COc1ccc(N2C(=O)/C(=C/c3cccs3)NC2=S)cc1	?	0%	4%	21%	?	0%
C[C@H](Cc1ccccc1)Nc1ncnc2c1ncn2[C@@H]1O[C@H](CO)[C@@H](O)[C@H]1O	10%	13%	13µM*	?	-3%	-2%
COc1cc(/C=C/c2nc(C#N)c(N3CCCCCC3)o2)cc(OC)c1OC	23%	.	.	.	?	.
Cc1ccc(Cl)cc1N1CCN(C(=O)Cn2cnc3onc(-c4ccc(F)cc4)c3c2=O)CC1	.	.	.	.	4%	.
Fc1ccccc1OCCCCN1CCCCC1	.	-3%	-1%	-16%	-1%	-5%
